Experimental findings from PubChem BioAssay (NCI) are described below.

Compounds without any hit were thinned out: in the full panel of roughly 83,000, 20% have a hit.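 Results are percent growth after 48 hours of single-concentration exposure. 100 means growth as in untreated cells, lower positive values show inhibition; negative values down to -100 show cell death.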 A number with no mark means an inactive call. Activity calls are given as the source filed them. The calls were made as follows: active = growth percent below 10; inactive = the rest.

Test systems include BT-549 breast; MDA-MB-435 melanoma; SW-620 colon; MCF7 breast; HCT-116 colon; HCC-2998 colon; KM12 colon.
Common to all, as to test: NCI-60 one-dose screen, 48 h (100 = growth as untreated, 0 = no growth, -100 = all killed)
Details in all cases: 10 µM

`COc1ccc(-n2c(SCc3cc(OC)c(OC)c(OC)c3)nc3ccc(C)cc3c2=O)cc1`: the growth with BT-549 breast was 71.5%; with MDA-MB-435 melanoma, -4.51% (active); in the experiment with SW-620 colon, 49.3%; with MCF7 breast, 24.8%; with HCT-116 colon, 35%; with HCC-2998 colon, 75.7%. The growth with KM12 colon is 35.4%.
As for `COc1cc(Cl)cc(-c2nn(-c3cccc(NC(=O)c4ccc(Cl)c(Cl)c4)c3)cc2-c2ccncc2)c1`, the growth with BT-549 breast was 85.2%; in the experiment with MDA-MB-435 melanoma, 80.7%; in the experiment with SW-620 colon it was 84.2%; in the experiment on MCF7 breast, 57.7%; in the experiment with HCT-116 colon, 44.1%; with HCC-2998 colon it was 77.8%. In the experiment with KM12 colon, the growth is 62.3%.
Take `COc1ccc2c(c1)O/C(=C\c1ccc([N+](=O)[O-])o1)C2=O`: the growth is -50% (active) in the experiment with BT-549 breast; -72.5% (active) in the experiment on MDA-MB-435 melanoma; -53.8% (active) in the experiment on SW-620 colon; 2.06% (active) with MCF7 breast; -39% (active) with HCT-116 colon; -26.8% (active) with HCC-2998 colon. Moreover, the growth in the experiment on KM12 colon is -11.5% (active).
As for `COc1ccc2nc3ccccc3c(NCCNCC(C)O)c2c1` (centres undefined), the growth in the experiment with BT-549 breast is 30.9%; in the experiment on MDA-MB-435 melanoma, 1.44% (active); in the experiment on SW-620 colon, 0.102% (active); in the experiment with MCF7 breast, 4.08% (active); in the experiment with HCT-116 colon, 0.194% (active); in the experiment on HCC-2998 colon it was -11.8% (active). The growth with KM12 colon is 9.48% (active).
For the molecule `O=C(CCCCC[P+](c1ccccc1)(c1ccccc1)c1ccccc1)NC(COC(=O)C(Cl)Cl)(COC(=O)C(Cl)Cl)COC(=O)C(Cl)Cl`, the growth in the experiment on BT-549 breast was 94.9%; in the experiment on MDA-MB-435 melanoma it was 102%; in the experiment with SW-620 colon, 107%; in the experiment on MCF7 breast, 95.2%; in the experiment with HCT-116 colon it was 100%; in the experiment with HCC-2998 colon, 109%. The growth with KM12 colon was 107%.
`COc1cc(/C=N/NC(=O)c2ccccc2Nc2ccnc(C(F)(F)F)c2)ccc1O`: the growth was 116% with BT-549 breast; 106% in the experiment with MDA-MB-435 melanoma; 104% with SW-620 colon; 86.8% in the experiment with MCF7 breast; 102% in the experiment with HCT-116 colon; 123% in the experiment on HCC-2998 colon. For the same molecule, in the experiment with KM12 colon, the growth was 114%.
Consider `Cc1cc(Cl)nc(N(CCCNc2ccnc3cc(Cl)ccc23)Cc2cccs2)n1`, for which the growth with BT-549 breast was 24.7%; in the experiment on MDA-MB-435 melanoma it was 3.55% (active); in the experiment with SW-620 colon, 11.8%; in the experiment with MCF7 breast, 10.7%; in the experiment with HCT-116 colon, 3.08% (active); with HCC-2998 colon it was 0.165% (active). The growth with KM12 colon was 12.8%.
`CN(C)c1ccc(/C=C/C=N/NC(=O)c2cc(O)c(O)c(O)c2)cc1`: the growth was 89.7% with BT-549 breast; 96.7% in the experiment on MDA-MB-435 melanoma; 43.4% in the experiment on SW-620 colon; 87.8% in the experiment on MCF7 breast; 52.7% with HCT-116 colon; 109% in the experiment on HCC-2998 colon. In addition, in the experiment on KM12 colon, the growth was 104%.
On to `NC(=O)c1ccc(-c2cccc3c(=O)nc(N4CCOCC4)oc23)cc1`, for which the growth with BT-549 breast is 98.1%; in the experiment on MDA-MB-435 melanoma, 107%; in the experiment on SW-620 colon it was 104%; in the experiment with MCF7 breast, 90.3%; in the experiment on HCT-116 colon it was 104%; in the experiment on HCC-2998 colon, 101%. For the same molecule, the growth with KM12 colon is 97.6%.
On to `CO/N=C(/C(=O)NC1C(=O)N2C(C(=O)O)=C(COC(N)=O)CSC12)c1ccco1` (centres undefined), for which the growth with BT-549 breast is 108%; with MDA-MB-435 melanoma, 104%; with SW-620 colon, 110%; with MCF7 breast, 94.2%; in the experiment with HCT-116 colon, 104%; in the experiment on HCC-2998 colon, 104%. Also, in the experiment on KM12 colon, the growth was 113%.
As to `O=C(N/N=C/c1ccccc1O)C(O)(c1ccccc1)c1ccccc1`, the growth in the experiment on BT-549 breast was 70.3%; in the experiment on MDA-MB-435 melanoma it was 65.2%; with SW-620 colon, 51.1%; in the experiment on MCF7 breast, 50.7%; with HCT-116 colon, 8.42% (active); in the experiment on HCC-2998 colon it was 76.3%. Further, in the experiment with KM12 colon, the growth was 53.7%.
For `CCN1CCN(c2nc3ccccc3c3c(=O)c4ccccc4sc23)CC1`, the growth with BT-549 breast is 69%; in the experiment with MDA-MB-435 melanoma it was 47.9%; in the experiment on SW-620 colon, 24%; in the experiment with MCF7 breast, 28.3%; in the experiment with HCT-116 colon, 27.5%; with HCC-2998 colon, 57.2%. The growth in the experiment on KM12 colon was 36.1%.
Consider `Nc1c(C(=O)Nc2cccc3ccccc23)sc2nc3c(cc12)C(=O)CCC3`, for which the growth with BT-549 breast is 57%; with MDA-MB-435 melanoma it was -37.3% (active); with SW-620 colon, 21.3%; in the experiment on MCF7 breast, 13.6%; in the experiment with HCT-116 colon it was 17.5%; in the experiment with HCC-2998 colon, 11.9%. Further, the growth with KM12 colon is 25.9%.
As to `CCCCC/C=C/C(=O)CCc1ccc(O)c(OC)c1`, the growth with BT-549 breast is 66.9%; with MDA-MB-435 melanoma, 19.4%; in the experiment on SW-620 colon, 68.4%; in the experiment on MCF7 breast, 1.77% (active); with HCT-116 colon it was 13.6%; with HCC-2998 colon, 21%. The growth in the experiment with KM12 colon is 31.1%.
Take `O=C(Nc1cccc(-n2cc(-c3ccncc3)c(-c3ccc(O)c(Cl)c3)n2)c1)Nc1cccc(C(F)(F)F)c1`: the growth in the experiment on BT-549 breast is 13.3%; in the experiment on MDA-MB-435 melanoma, -35.3% (active); in the experiment on SW-620 colon, 13.2%; with MCF7 breast, -6.1% (active); in the experiment with HCT-116 colon, 5.24% (active); in the experiment with HCC-2998 colon, 20.4%. For the same molecule, the growth with KM12 colon is -14.7% (active).
As to `CC(=O)C1CCC2C3CC(F)C4=CC(=O)CCC4(C)C3C(O)CC12C` (centres undefined), the growth in the experiment on BT-549 breast was 91.2%; in the experiment on MDA-MB-435 melanoma it was 102%; in the experiment on SW-620 colon it was 109%; in the experiment with MCF7 breast it was 94.5%; with HCT-116 colon it was 89.9%; in the experiment on HCC-2998 colon it was 105%. Besides, the growth with KM12 colon is 111%.
Turning to `O=C(O)c1ccc(P(=O)(O)O)c([N+](=O)[O-])c1`, the growth with BT-549 breast is 102%; with MDA-MB-435 melanoma, 96%; in the experiment on SW-620 colon, 98.2%; with MCF7 breast it was 99.3%; in the experiment on HCT-116 colon, 113%; in the experiment on HCC-2998 colon, 111%. Besides, in the experiment on KM12 colon, the growth is 105%.
Regarding `COc1ccc2c(c1)-c1c(c3cc(OC)ccc3n(CCN(C)C)c1=O)C2=O`, the growth is 64.2% with BT-549 breast; 21.8% in the experiment with MDA-MB-435 melanoma; -8.7% (active) in the experiment with SW-620 colon; -0.273% (active) with MCF7 breast; -21.2% (active) in the experiment with HCT-116 colon; 34.9% in the experiment on HCC-2998 colon. In the experiment on KM12 colon, the growth is 8.92% (active).
As for `O=C1/C(=C/c2ccc([N+](=O)[O-])o2)Oc2ccccc21`, the growth in the experiment on BT-549 breast was -51.3% (active); with MDA-MB-435 melanoma it was -70.9% (active); in the experiment on SW-620 colon, -77.6% (active); in the experiment with MCF7 breast, 7.13% (active); in the experiment on HCT-116 colon it was -56% (active); with HCC-2998 colon, -1.7% (active). The growth with KM12 colon was 48.3%.
On to `CN(C)CCN1C(=O)c2cccc3c(-c4ccc5ncn(C6CCCCC6)c5c4)ccc(c23)C1=O`, for which the growth in the experiment with BT-549 breast is 56.5%; in the experiment on MDA-MB-435 melanoma, 39.9%; with SW-620 colon, 21.4%; in the experiment on MCF7 breast, 12.1%; in the experiment with HCT-116 colon, 8.6% (active); in the experiment with HCC-2998 colon it was 39.8%. Besides, in the experiment on KM12 colon, the growth is 24.8%.
On to `CCCCCCN1C(=O)C2=C(c3ccc(Cl)cc3)Nc3c(c(C)nn3-c3ccccc3)C2c2ccccc21` (centres undefined), for which the growth in the experiment with BT-549 breast is 102%; in the experiment with MDA-MB-435 melanoma, 89.8%; in the experiment with SW-620 colon, 111%; in the experiment with MCF7 breast, 77.8%; in the experiment on HCT-116 colon, 87.9%; with HCC-2998 colon it was 92.1%. In addition, the growth in the experiment with KM12 colon was 107%.
With `CC(C)=CCc1cc(O)cc2c1OC(C=C(C)C)C1=C2C(=O)C2=C(NCCS2(=O)=O)C1=O` (centres undefined), the growth was 18.3% in the experiment on BT-549 breast; -56.4% (active) in the experiment with MDA-MB-435 melanoma; 4.68% (active) with SW-620 colon; -54.5% (active) in the experiment on MCF7 breast; -15.4% (active) in the experiment with HCT-116 colon; -12.6% (active) in the experiment with HCC-2998 colon. Further, the growth in the experiment on KM12 colon is 43.3%.
